High-throughput results: PubChem, several laboratories
pPAFAH inh = inhibitors of human plasma PAF acetylhydrolase (pPAFAH); Q13093; recombinant pPAFAH, FP-rhodamine probe fluorescence polarization; inhibition, % at 3.39 µM; hit rate 1.5% among 330,000;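 active = inhibition above the mean inhibition across the screen plus 3 SD, cut at about 25% in these data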;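 note: inhibitors block binding of the rhodamine activity-based probe so polarization drops; 0% = enzyme with DMSO and 100% = wells lacking pPAFAH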
Target sequence (Q13093 whole entry, looked up): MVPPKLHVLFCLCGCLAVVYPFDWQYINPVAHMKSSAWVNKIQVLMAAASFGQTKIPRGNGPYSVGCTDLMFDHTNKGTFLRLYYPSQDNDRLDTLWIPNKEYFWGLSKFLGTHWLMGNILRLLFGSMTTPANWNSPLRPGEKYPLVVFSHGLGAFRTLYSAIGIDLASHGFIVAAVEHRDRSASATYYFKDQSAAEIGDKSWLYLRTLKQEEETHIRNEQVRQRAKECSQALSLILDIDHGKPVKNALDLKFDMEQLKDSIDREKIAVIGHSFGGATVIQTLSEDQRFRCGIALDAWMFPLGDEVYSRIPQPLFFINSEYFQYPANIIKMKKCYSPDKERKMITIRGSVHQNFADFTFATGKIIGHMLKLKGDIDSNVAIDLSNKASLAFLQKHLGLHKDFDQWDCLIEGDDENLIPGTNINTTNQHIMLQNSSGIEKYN
PAFAH2 inh = PAFAH2 (human) inhibition; inhibition, % at 3.39 µM; recombinant PAFAH2, FP-rhodamine activity probe, fluorescence polarization; Q99487; AID 492956; hit rate 0.99% among 340,000;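 active = inhibition above the mean over all tested compounds plus 3 SD, cut at about 30% in these data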;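 note: inhibitors block probe labeling of enzyme so polarization drops; 0% = enzyme with DMSO and 100% = wells lacking PAFAH2 protein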
DAGLB inhibitor = blocks human DAGLB lipase activity. Q8NCG7. HEK293T DAGLB membrane lysate, EnzChek fluorogenic substrate. inhibition, % at 5.17 µM. hit rate 0.059% among 340,000. AID 504411; in the data active = inhibition above about 34%;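 note: 0% = enzyme with vehicle and 100% = wells lacking enzyme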
PAFAH1B2 FP inh = blocks human PAF acetylhydrolase 1b catalytic subunit 2; inhibition, % at 3.39 µM; recombinant PAFAH1B2, FP-rhodamine activity probe, fluorescence polarization; P68402; hit rate 1.2% among 340,000;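 active = inhibition above the mean of all tested compounds plus 3 SD, cut at about 24% in these data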;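 note: 0% = enzyme with DMSO and 100% = wells lacking PAFAH1B2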
PAFAH1B3 inh = inhibitors of human PAFAH1B3. inhibition, % at 3.39 µM. recombinant PAFAH1B3, FP-rhodamine probe, fluorescence polarization. Q15102. hit rate 0.28% among 340,000;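 active = inhibition above the screen-wide average of all tested compounds plus 3 SD, cut at about 25% in these data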;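 note: 0% = enzyme with DMSO only and 100% = wells lacking PAFAH1B3 protein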
ATG4B inh = blocks human ATG4B protease cleavage of LC3 substrate; Q9Y4P1; inhibition, % at 8.33 µM; AID 504462; ATG4B cleavage of LC3-PLA2, NBD-HPC fluorescence, 1 h; hit rate 0.51% among 340,000; in the data active = inhibition above about 40%
ATG4B confirm = confirmation of human ATG4B inhibitors; shares compounds with ATG4B inh; ATG4B protease fluorescent substrate cleavage assay; inhibition, % at 8.33 µM; hit rate 92% among 320; AID 504757; in the data active = inhibition above about 39%
PLA2 ctr = inhibits human PLA2, flagging false ATG4B inhibitors | shares compounds with ATG4B inh | purified PLA2, NBD-C6-HPC fluorescence, 45 min | inhibition, % at 8.33 µM | hit rate 66% among 1,600; in the data active = inhibition above about 50%
Numbers without * were called inactive. An excerpt weighted towards active compounds, which were near 3% of everything screened.

`O=C(CNC1CCCCCC1)Nc1ccccc1N1CCCCC1` gave pPAFAH inh -1, PAFAH2 inh 13, DAGLB inhibitor -15, PAFAH1B2 FP inh 10, PAFAH1B3 inh -10, ATG4B inh 46* and PLA2 ctr 53*.
O=C(NCCC1=CCCCC1)Nc1ccc2nsnc2c1 was read as pPAFAH inh -1, PAFAH2 inh 0, DAGLB inhibitor -8, PAFAH1B2 FP inh 15, PAFAH1B3 inh 5, ATG4B inh 46* and PLA2 ctr 50.
S=C(NCCc1ccccc1)NCc1cccc(Cl)c1 was read as pPAFAH inh 3, PAFAH2 inh 3, DAGLB inhibitor -8, PAFAH1B2 FP inh 4, PAFAH1B3 inh 10, ATG4B inh 84* and PLA2 ctr 90*.
COC(=O)c1c(C(=O)OC)c2c(-c3ccccc3)cc3cccc1n32 was read as DAGLB inhibitor -10.
COc1ccc2c(c1)C(c1ccc(C)o1)=NNC(c1ccccc1)=N2 was read as pPAFAH inh 2, PAFAH2 inh 7, DAGLB inhibitor 1, PAFAH1B2 FP inh 7, PAFAH1B3 inh 4, ATG4B inh 42*, ATG4B confirm 69* and PLA2 ctr 42.
For OC(Cc1ccnc2ccccc12)C(Cl)(Cl)Cl (stereo not drawn) the results were PAFAH2 inh -5, DAGLB inhibitor -1, PAFAH1B2 FP inh 1, PAFAH1B3 inh -1 and ATG4B inh -3.
Screening O=C1NC(=O)/C(=C/c2ccccc2Oc2ccc(Cl)cc2)S1 returned pPAFAH inh 14, PAFAH2 inh 0, DAGLB inhibitor 10, PAFAH1B2 FP inh 28*, PAFAH1B3 inh 0, ATG4B inh 48*, ATG4B confirm 59* and PLA2 ctr 27.
CSc1ncccc1C(=O)NCC(c1cccs1)N1CCOCC1 (stereo not drawn) was read as pPAFAH inh 2, PAFAH2 inh -1, DAGLB inhibitor 1, PAFAH1B2 FP inh -5, PAFAH1B3 inh 6 and ATG4B inh 2.
O=C(O)CCn1cc(/C=C\C(=O)c2ccc(Cl)cc2)c(-c2cccc(Br)c2)n1 was read as pPAFAH inh 2, PAFAH2 inh 6, DAGLB inhibitor 6, PAFAH1B2 FP inh 46*, PAFAH1B3 inh 6, ATG4B inh 46*, ATG4B confirm 69* and PLA2 ctr 45.
O=c1c2ccccc2nc(SCc2nnc(-c3ccccc3)o2)n1-c1ccc(F)cc1F was read as pPAFAH inh 1, PAFAH2 inh 1, DAGLB inhibitor -3, PAFAH1B2 FP inh 0, PAFAH1B3 inh 5, ATG4B inh 62* and PLA2 ctr 69*.
COc1cccc(CN(C)C(=O)c2ccccc2Sc2ccccc2C#N)c1OC was read as PAFAH2 inh 0, DAGLB inhibitor -3, PAFAH1B2 FP inh 3, PAFAH1B3 inh 0 and ATG4B inh -3.
Screening COC1CC(=O)C2OC(c3ccccc3)OCC2O1 (stereo not drawn) returned DAGLB inhibitor 0.
`Cc1ccc(C(=O)Oc2cccc(NC(=O)c3ccccc3)c2)cc1C` gave pPAFAH inh -33, PAFAH2 inh -38, DAGLB inhibitor -23, PAFAH1B2 FP inh -13, PAFAH1B3 inh -23, ATG4B inh 49* and PLA2 ctr 59*.
`CC(O)CNc1nc2sc3c(c2c(=O)n1CCc1ccccc1)CCCCC3` (stereo not drawn) gave pPAFAH inh 2, PAFAH2 inh 3, DAGLB inhibitor -8, PAFAH1B2 FP inh 2, PAFAH1B3 inh -2, ATG4B inh 41* and PLA2 ctr 55*.
Screening CCOC(=O)c1ccccc1NC(=O)COC(=O)c1c(CC)noc1C returned pPAFAH inh 3, PAFAH2 inh -1, DAGLB inhibitor -5, PAFAH1B2 FP inh -3, PAFAH1B3 inh 1 and ATG4B inh 4.
`CN1CCN(NC(=O)c2c(-c3ccccc3)sc3ccccc23)CC1` gave pPAFAH inh -2, PAFAH2 inh -8, DAGLB inhibitor 0, PAFAH1B2 FP inh 1, PAFAH1B3 inh -12 and ATG4B inh 8.
